Source: PubChem BioAssay AID1210 (NMMLSC, 2008)
Calls of active or inactive are those of the source.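 The calls were made as follows: active = blocks over 70% of labeled estradiol binding at 10 µM, or over a set limit at 100 nM; inactive = the rest.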

Biological target: Estrogen receptor beta (Homo sapiens) (UniProt Q92731)
Test: ERbeta ligand binders by competition, primary screen, cell-based, Cos7 ERbeta-GFP, flow cytometry (AID 1210);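 also: 0% = DMSO vehicle wells and 100% = complete loss of labeled estradiol signal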
Details: fluorescent estrogen binding, stronger effect = higher value
[1] = ligand binding inhibition, at 0.1 µM

Estrogen receptor beta (Homo sapiens), sequence (Q92731 whole entry, looked up): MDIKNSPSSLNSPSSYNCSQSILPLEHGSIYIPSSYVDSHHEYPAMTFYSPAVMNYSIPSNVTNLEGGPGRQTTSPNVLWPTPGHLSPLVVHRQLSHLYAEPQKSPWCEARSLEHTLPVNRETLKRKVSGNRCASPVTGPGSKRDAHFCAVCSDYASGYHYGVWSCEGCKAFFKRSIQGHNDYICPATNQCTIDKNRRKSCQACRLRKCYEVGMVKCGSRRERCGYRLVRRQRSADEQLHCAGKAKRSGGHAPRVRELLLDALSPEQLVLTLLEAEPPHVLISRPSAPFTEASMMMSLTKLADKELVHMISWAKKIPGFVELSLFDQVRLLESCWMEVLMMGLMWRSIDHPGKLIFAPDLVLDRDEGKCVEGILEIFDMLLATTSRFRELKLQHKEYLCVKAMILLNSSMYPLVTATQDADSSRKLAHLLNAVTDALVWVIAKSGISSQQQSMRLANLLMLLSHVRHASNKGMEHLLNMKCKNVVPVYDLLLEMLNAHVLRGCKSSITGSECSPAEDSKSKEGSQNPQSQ

Structure (SMILES) | inhibition (at 10 µM) | inhibition [1] [%]
COc1ccc(C2CC(c3ccccc3)=NN2c2ccc(N)cc2)cc1 (centres undefined) | 69% (inactive) | 23
Cc1ccc(C(=O)Nc2nc(-c3cccnc3)cs2)o1 | 15% (inactive) | 43
ON=C1/C(=N\O)CC2(C/C1=N/O)OCCO2 | 28% (inactive) | 31
Oc1ccccc1C1=Nc2ccccc2N=C(c2cccs2)C1 | 19% (inactive) | 17
COc1ccc(-c2ccc(=O)[nH]n2)cc1 | 0% (inactive) | 16
O=C(CSc1ccc(Cl)cc1)c1ccco1 | 14% (inactive) | 53
COc1ccc2c(c1)c(=O)oc1cc(OCC(=O)NC3CCCCC3)ccc12 | 31% (inactive) | 22
O=C(Cc1cccs1)Nc1ccc(-c2nnn(CC(=O)N3CCOCC3)n2)cc1 | 30% (inactive) | 2
Cc1ccc2occ(C3NC(C(=O)O)CS3)c(=O)c2c1 (centres undefined) | 62% (inactive) | 27
CCN(CC)c1ccc(-c2nn3c(-c4ccccc4OC)nnc3s2)cc1 | 32% (inactive) | 24
COc1ccc(N=C2NC(=O)S/C2=C\c2ccc(N(C)C)cc2)cc1 | 59% (inactive) | 4
O=C(O)C1OC(Oc2c(-c3ccc(O)c(O)c3)oc3cc(O)cc(O)c3c2=O)C(O)C(O)C1O (centres undefined) | 55% (inactive) | 2
COC(=O)c1ccc(CC(=O)c2ccc(O)cc2O)o1 | 44% (inactive) | 20
COc1cc2cc(C(c3nnnn3C3CCCC3)N3CCc4ccccc43)c(=O)[nH]c2cc1OC (centres undefined) | 37% (inactive) | 25
Cc1cc(C)c2c(c1)[C@@H]1C=CC[C@@H]1[C@H](c1ccc(S(=O)(=O)N3CCOCC3)cc1)N2 | 35% (inactive) | 48
CC1(N2CCOCC2)CC2(O)C(=[N+]1[O-])CCc1nonc12 (centres undefined) | 49% (inactive) | 62
Cc1ccc(C)n1-c1sccc1C(=O)O | 18% (inactive) | 26
Cc1cc(-c2nn3c(-c4ccccc4)nnc3s2)c2ccccc2n1 | 71% (active) | 45
COc1ccc(C)cc1-n1nnnc1SCC(=O)NC(=O)NCc1ccco1 | 61% (inactive) | 12
CCCc1cc(-n2ccnc2)n2c(nc3ccccc32)c1C#N | 32% (active) | 75
CCCCCc1nnc(NC(=O)Cc2cccs2)s1 | 18% (inactive) | 5
CC(=O)N1c2ccc3ccccc3c2C2C=CCC2C1c1ccc(Br)cc1 (centres undefined) | 8% (inactive) | 3
COc1cccc(-c2[nH]nc3c2C(c2ccoc2)C(C#N)=C(N)O3)c1 (centres undefined) | 54% (inactive) | 29
COC(=O)c1ccc(C2Nc3ccc(/C(C)=N/NC(=O)C(OC)c4ccccc4)cc3C3C=CCC32)cc1 (centres undefined) | 22% (inactive) | 40
Cc1ccc(-n2c(=O)c(C#N)cc3c(=O)n4cccc(C)c4nc32)cc1 | 72% (active) | 29
O=Cc1ccc2oc3nc4n(c(=O)c3c(=O)c2c1)CCCS4 | 15% (inactive) | 2
Oc1cccc(-c2nc3ccc4ccccc4c3c3c2CCC3)c1 | 39% (inactive) | 21
